RORgamma inh: inhibitors of mouse ROR gamma transcriptional activity; 310,000 compounds, 5.4% hits; Potency, µM (doses to about 53.6 µM), inactives show top-dose activity change, negative = inhibition, hits mostly inhibitors; Drosophila S2 Gal4-RORgamma UAS-luciferase reporter, 20 h; P51450; AID 2551; also: potency is read from the fitted curve at half-maximal effect; nearly all actives have a fitted effect of over 60% in size
Target sequence (P51450 whole entry, looked up, the tested form may be a part): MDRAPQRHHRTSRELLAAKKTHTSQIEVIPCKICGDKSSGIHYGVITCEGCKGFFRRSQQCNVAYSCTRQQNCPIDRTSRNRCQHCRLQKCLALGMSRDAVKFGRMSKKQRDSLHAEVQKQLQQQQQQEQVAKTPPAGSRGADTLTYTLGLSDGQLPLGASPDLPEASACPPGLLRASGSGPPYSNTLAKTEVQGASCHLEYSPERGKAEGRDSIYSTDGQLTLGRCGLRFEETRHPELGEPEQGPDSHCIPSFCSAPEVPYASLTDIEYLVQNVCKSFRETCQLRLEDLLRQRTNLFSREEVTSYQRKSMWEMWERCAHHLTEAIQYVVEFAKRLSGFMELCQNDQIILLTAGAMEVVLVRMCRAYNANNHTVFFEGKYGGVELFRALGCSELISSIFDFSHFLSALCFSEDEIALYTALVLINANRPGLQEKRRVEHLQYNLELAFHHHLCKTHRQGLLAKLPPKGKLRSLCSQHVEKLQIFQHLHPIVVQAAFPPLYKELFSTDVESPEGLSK
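In this cell-based reporter format, copper sulfate (700 uM final) drives Gal4–ROR gamma fusion expression from a metallothionein promoter in Drosophila Schneider cells; compounds preincubated 1 hr, reporter read after 20 hr at ambient temperature.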
Gal4-VP16 FLuc: inhibits Gal4-VP16 luciferase reporter, ROR gamma counter-screen | Potency, µM (series often up to 53.6 µM), without a hit: top-dose activity, negative = inhibition, hits mostly inhibitors | AID 2546 | Drosophila S2 Gal4-VP16 UAS-luciferase, luminescence, 20 h | 310,000 compounds, 3.5% hits;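 also: Gal4-VP16 expression switched on by copper sulfate through the metallothionein promoter; potency is read from the fitted curve at half-maximal effect; nearly all actives have a fitted effect of over 50% in size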
DT40 TDP1 no CPT: qHTS for Inhibitors of human tyrosyl-DNA phosphodiesterase 1 (TDP1): qHTS in cells in absence of CPT. DT40 Tdp1-/- hTDP1 cells, no CPT, ATP luminescence, 48 h. 420,000 compounds, 15% hits. Potency, µM (series often up to 46.2 µM), inactives show at the highest dose activity change, negative = growth inhibition, usual class: inhibitors; also: potency is read from the fitted curve at half-maximal effect; nearly all actives have a fitted effect of over 55% in size
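Stably hTDP1-transfected Tdp1-null chicken DT40 cells were treated with library compounds minus camptothecin and grown for at least 48 hr at 37 °C, after which cellular ATP was quantified by luminescence.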
LDHA inh: inhibitors of human lactate dehydrogenase A; P00338; purified LDHA, NADH/diaphorase-resazurin fluorescence; active compounds read low; 480,000 compounds, 0.15% hits; activity change, % (values are at about 110 or 230 µM); in the data active = activity change below about -30%; inconclusive = mostly about -25% to -30%;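 also: plate controls were DMSO wells for no effect and wells without enzyme for full effect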
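Enzyme activity of human lactate dehydrogenase 5 (2 nM; 0.06 mM NADH, 0.2 mM pyruvate, 5 min, RT) is measured via a resazurin/diaphorase fluorescence readout of residual NADH.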
TDP1 cell CPT: growth inhibition of DT40 Tdp1-/-;hTDP1 cells with camptothecin (screen for TDP1 inhibitors). chicken DT40 Tdp1-/-;hTDP1 cells + 20 nM CPT, ATP luminescence, 48 h. Potency, µM (doses to about 46.2 µM), inactives show at the top dose activity change, negative = growth inhibition, actives largely listed as inhibitors. 420,000 compounds, 12% hits. AID 686979; also: potency is read from the fitted curve at half-maximal effect; nearly all actives have a fitted effect of over 55% in size
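Chicken DT40 Tdp1-/- cells stably complemented with human TDP1 were seeded at 400 cells/well in medium containing 20 nM camptothecin, exposed to pin-transferred compounds, and grown at 37 °C for at least 48 hr. Viability was read as ATP luminescence.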
IL-1B inflam inh: inhibitors of inflammasome signaling (IL-1 beta secretion); 360,000 compounds, 4.7% hits; THP-1 LPS/ATP IL-1B secretion, AlphaLISA, 16 h; active compounds read low; activity change, % at 57.5 µM; in the data active = activity change below about -50%; inconclusive = mostly about -30% to -49%
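THP-1 cells pretreated 1 hr with compounds (up to 57.5 uM final), then stimulated with LPS (250 ng/mL final) plus ATP (1.25 mM final); secreted IL-1B measured by AlphaLISA after 16 hr, decreased signal indicating inhibition.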
An asterisk follows results filed as active; u = inconclusive; x = no result given; ! = not confirmed by another sample; [ ] = remark or other dose. Most compounds without a hit are left out; they make up all but 18% or so of the library. Unless noted, calls follow the shape of the dose curve; as a rule, active = well fitted curve in the direction sought with a large enough effect; inconclusive = small, poorly fitted or top-dose-only effect, or another doubt; inactive = no such curve, though single readings can be large; an effect the other way counts as inactive or inconclusive. Unless noted, % is scaled to controls: 0 for no effect and ±100 for the full control effect.

SMILES	RORgamma inh	Gal4-VP16 FLuc	DT40 TDP1 no CPT	LDHA inh	TDP1 cell CPT	IL-1B inflam inh
CCn1nc(C(=O)OC(C)C(N)=O)c2ccccc2c1=O (stereo not drawn)	x	x	x	2	x	x
Cc1ccc(-c2nc3cc(C)c(C)cc3nc2-c2ccc(C)cc2)cc1	x	x	x	-2	x	x
CC(C)c1ccc(NC(=S)NN2CCOCC2)cc1	8.9µM*	u	-35%	-10	-7%	-3
COC(=O)c1ccc(CNC(=O)NCc2coc(-c3cccs3)n2)cc1	x	x	x	5	x	x
Cc1ccc(-n2cc(C(=O)Oc3ccc(F)cc3)c3ccccc3c2=O)cc1	x	x	u	2	16µM*	x
O=C(Nc1cccc(S(=O)(=O)N2CCCCC2)c1)c1ccc([N+](=O)[O-])o1	10µM*	u	4.1µM*	-3	6.5µM*	-92*
COc1ccc(-c2cc(=O)oc3cc(C)cc(OCC(=O)OC(C)C)c23)cc1	x	x	x	10	x	x
COC(=O)c1c(C)oc2ccc(N(C(=O)c3ccncc3)S(=O)(=O)c3ccccc3)cc12	-27%	u	23µM*	2	u	0
CCCCn1c(C23CC4CC(CC(C4)C2)C3)n[nH]c1=S	2.8µM*	3.2µM*	u	-9	-30%	-18
COc1ccc(Cl)cc1NC(=O)CSc1nc2c(c(=O)n1C)SCC2	x	x	x	-3	x	x
Cc1ccccc1NC(=O)c1sc2nc3c(c(-c4ccco4)c2c1N)CCCC3	9%	2%	u	0	16µM*	u
Cc1ccc(NC(=O)CN(C)C(=O)COC(=O)c2ccc(NC(=O)CC#N)cc2)cc1	x	x	7%	-5	12%	-2
COc1ccc(-c2nnc3sc(-c4ccco4)nn23)cc1OC	-10%	1%	-27%	9	1%	-13
COc1ccc(-c2cc(C(=O)Oc3cccc(Br)c3)no2)cc1	x	x	x	5	x	x
CN(C(=O)c1ccc(NC(=O)Cc2cccc(NC(=O)C3CCCN(C(=O)C4CCCCC4)C3)c2)cc1)C1CCCC1 (stereo not drawn)	x	x	u	-10	21µM*	13
O=Cc1sc(Nc2ccccc2)nc1Cl	33%	u	u	-3	-29%	-17
CCc1cccc(N(C(=O)c2csnn2)C(C(=O)NC(C)(C)C)c2ccccn2)c1 (stereo not drawn)	5%	10%	5%	-4	-3%	-56*
CCCCCn1nc(C(=O)NCCC(=O)OC)c2ccccc2c1=O	x	x	x	9	x	x
N#CC(=C=[N-])c1nc2ccccc2nc1-[n+]1cccc(NC(=O)c2cccs2)c1	1%	0%	6.5µM*	5	5.8µM*	19
O=C(Oc1cccc2cccnc12)c1cccc(N2C(=O)C3C4CCC(C4)C3C2=O)c1 (stereo not drawn)	2.5µM*	u	4.6µM*	17	4.1µM*	-81*
CCCCCC(=O)N1C[C@H](O)[C@@H](n2cc(-c3ccc(F)cc3)nn2)C[C@@H]1c1ccc(C)cc1	x	x	u	-4	u	u
CCS(=O)(=O)N1CCc2cc(C(=O)Nc3ccc(C(=O)OC)cc3)ccc21	x	x	u	-3	u	x
Cc1ccc(N(CC(=O)Nc2ccccc2-c2ccccc2)S(=O)(=O)c2ccccc2)cc1	29%	-2%	21µM*	-3	16µM*	-26
O=c1c2ccccc2nc(-c2cccs2)n1-c1cccc2ccccc12	u	-2%	21µM*	-6	u	-1
c1ccc2c(OCCCCN3CCCC3)cccc2c1	-19%	5%	26µM*	-2	u	-2
SMILES	RORgamma inh	Gal4-VP16 FLuc	DT40 TDP1 no CPT	LDHA inh	TDP1 cell CPT	IL-1B inflam inh
CC(C)C[C@H](NC(=O)c1[nH]cnc1C(=O)N[C@@H](Cc1ccccc1)C(=O)OC(C)(C)C)C(=O)OC(C)(C)C	3.2µM*	11µM*	u	2	16µM*	-50*
C=CCCc1ccc(C#N)c(SCc2c(C(=O)OCC)c3cc(OC(C)=O)c(Br)cc3n2C)n1	-13%	-6%	29µM*	0	21µM*	12
C=CCC1Cc2c(N)cccc2C(CC=C)N1 (stereo not drawn)	x	x	x	1	x	x
CCCCN(CC)CCNC(=O)c1cc2c(-c3ccc(Cl)cc3)nn(C)c2s1	-30%	-11%	u	1	u	-97*
COC(=O)Nc1ccc(S(=O)(=O)N2CCCc3ccccc32)cc1	-19%	-7%	2.3µM*	-2	2.6µM*	49
CCOC(=O)[C@H]1[C@H]2COc3cc(OC)ccc3[C@@H]2N2C(=O)N(c3cccc(Cl)c3)C(=O)[C@@]12C	5%	0%	29µM*	-6	u	-2
Cc1ccc(S(=O)(=O)Cc2ccc(C(=O)N3CCN(c4ccccn4)CC3)o2)cc1	-3%	3%	u	-12	12µM*	-1
Cn1nc(C(=O)Nc2ccnn2Cc2ccc(Cl)cc2)c2ccccc2c1=O	x	x	x	6	x	x
CCC(=O)c1ccc(OCC(=O)Nc2cccc(S(=O)(=O)N3CCCCCC3)c2)cc1	x	x	5.2µM*	2	7.3µM*	4
CCN1CCN(CCNC(=O)c2cc(-c3ccc(NC(C)=O)cc3)nc3ccccc23)CC1	x	x	x	25	x	x
O=C(c1ccc(Nc2nc3ccccc3n3nnnc23)cc1)N1CCN(c2ccc(F)cc2)CC1	x	x	9.2µM*	-4	10µM*	x
CCCn1cc(S(=O)(=O)c2ccccc2)c(=O)c2cc(F)c(N3CCCC(C)C3)cc21 (stereo not drawn)	x	x	u	0	u	x
COc1cc(CNc2ncnc3c2[nH]c2ccc(C)cc23)cc(OC)c1	u	-10%	21µM*	-5	u	u
COc1cc(OC)c(/C=N/NC(=O)c2ccc(NC(C)=O)cc2)cc1Br	2%	2%	-15%	-10	12%	-3
COc1ccc2cc(C(=O)NC3CCN(C4CC4)C3)c(C)nc2c1 (stereo not drawn)	x	x	x	1	x	x
O=C(O)COc1ccc(/C=C/c2nc3ccccc3c(=O)n2-c2ccc(C(=O)O)cc2)cc1	x	x	x	9	x	x
CC1(C(=O)Nc2ccc3c(c2)OCO3)CCN1Cc1csc2ccccc12 (stereo not drawn)	x	x	u	-1	23µM*	u
Oc1c(N=NC(=S)Nc2ccccc2F)c2ccccc2n1Cc1ccccc1Cl	2.2µM*	6.3µM*	5.8µM*	-4	6.5µM*	u
CN(Cc1cccc(F)c1)C(=O)c1cccc(S(=O)(=O)N2CCN(Cc3ccccc3)CC2)c1	96%	u	u	1	u	-26
Cc1cc(=O)oc2cc(OCC(=O)N3CCCC(C)C3)ccc12 (stereo not drawn)	12%	1%	-21%	-4	-4%	-11

Screening data: PubChem BioAssay, National Center for Advancing Translational Sciences (NCATS)
